High-throughput results from PubChem BioAssay.
TDP1 inh = inhibitors of human tyrosyl-DNA phosphodiesterase TDP1 | recombinant TDP1, AlphaScreen DNA substrate cleavage | Q9NUW8 | actives 0.28% (n = 350,000) | Potency, µM (titrated, usually from 130 µM), usual class: inhibitors; further: nearly all actives have a fitted effect of over 40% in size
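Recombinant E. coli-expressed Tdp1 (1 nM) preincubated with compound 15 min at RT, then 5'-biotin/3'-phosphotyrosine-FITC DNA substrate (15 nM) added for 5 min. AlphaScreen beads (10 ug/ml) added, 10 min RT; tyrosine-FITC cleavage read as signal loss.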
APEX1 inh = blocks human APE1 abasic DNA cleavage; recombinant APE1, TAMRA/BHQ-2 abasic DNA cleavage fluorescence; Potency, µM (doses to about 65.8 µM), actives largely listed as inhibitors; actives 0.35% (n = 350,000); AID 2517; further: nearly all actives have a fitted effect of over 55% in size
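Compound pre-exposure to 0.75 nM APE1, 15 min at ambient temperature. Reaction initiated with 50 nM TAMRA/BHQ-2 THF substrate, read immediately in kinetic mode, 525 nm excitation, 598 nm emission.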
FEN1 inhibitor = inhibitors of human flap endonuclease 1; actives 0.35% (n = 390,000); AID 588795; Recombinant FEN1 flap cleavage, fluorescence, 15 min; P39748; Potency, µM (titrated, usually from 114 µM), actives largely listed as inhibitors; further: nearly all actives have a fitted effect of over 65% in size
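FEN1 at 10 nM, compound pretreatment for 15 min (room temperature), 50 nM final substrate to initiate; endpoint reads at 0 and 15 min; DMSO-only plates used as vehicle background.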
RECQ1 helicase = RECQ1 (human) helicase inhibition; AID 2549; actives 0.54% (n = 240,000); P46063; Potency, µM (top dose mostly 57.3 µM), usual class: inhibitors; RECQ1 DNA unwinding, red fluorescence kinetic read; further: nearly all actives have a fitted effect of over 30% in size
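50 nM RECQ1T1 preincubated 15 min with compound in Tris pH 8.0 buffer with MgCl2, DTT, Tween-20 and 2.5 ug/ml poly(dI-dC); started with 200 nM TAMRA/BHQ-2 forked duplex and 2 mM ATP. Unwinding read as fluorescence (525/598 nm), two reads 2 h apart.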
BLM inh = blocks DNA unwinding by human BLM helicase; P54132; recombinant BLM DNA unwinding, fluorescence dequenching; Potency, µM (series often up to 56.1 µM), actives largely listed as inhibitors; actives 0.2% (n = 350,000); further: nearly all actives have a fitted effect of over 35% in size
Numbers stand for hits; n = inactive; u = inconclusive; x = no result given; ! = not active in a repeat; [ ] = remark or other dose. Shown are actives, neighbours in structure and some others; about 0.92% of the full set was active somewhere. The call rests on the fitted dose curve; in most records, active means well fitted curve in the direction sought with a large enough effect; inconclusive means small, poorly fitted or top-dose-only effect, or another doubt; inactive means no such curve, though single readings can be large; an effect the other way counts as inactive or inconclusive.

SMILES	TDP1 inh	APEX1 inh	FEN1 inhibitor	RECQ1 helicase	BLM inh
Cc1ccccc1NC(=O)CN1C(=O)S/C(=C\c2ccc(-c3cccc(C(=O)O)c3C)o2)C1=O	n	n	n	n	n
Nc1nc(-c2ccccc2)c(N=Nc2cccc3ccccc23)s1	n	u	n	35.5µM	n
O=C(O)COc1ccc2c(c1)O/C(=C\c1ccco1)C2=O	x	13.4µM	u	x	n
COc1ccccc1NC(=O)COC(=O)CCC1CCCC1	x	n	n	x	x
COc1ccc(NC(=O)CN(C)C(=O)c2cccc(-n3cccc3)c2)cc1	2.51µM	2.38µM	n	x	x
CCc1ccccc1N(C)C(=O)C1CCCN(c2ncnc3c2nc2n3CCCCC2)C1 (configuration not stated)	n	x	n	x	n
Cc1ccc(NC(=O)CN(C)C(=O)c2cccc(-n3cccc3)c2)cc1	x	0.947µM	u	x	x
CN(C)c1ccc(C(I)C(I)c2ccnc3ccccc23)cc1 (configuration not stated)	x	x	79µM	x	x
CC1=C(C(=O)N2CCN(c3cccc(Cl)c3)CC2)C2(CCCCC2)OC1=O	n	x	n	x	n
O=C1CC(c2ccco2)Cc2[nH]c(=O)c(C(=O)Nc3ccccc3)cc21 (configuration not stated)	x	x	n	x	x
N=C1CCC(=N)c2c1c(O)c1ccccc1c2O	n	u	40µM	u	32µM
Nc1ccc(O)c(C(=O)O)c1	x	7.1µM	x	7.1µM	n
O=C1N/C(=C/c2cccn2-c2ccccc2)C(=O)N1Cc1ccccc1F	n	n	n	n	n
CC[n+]1ccc(C[n+]2ccccc2)c2ccccc21	22.4µM	n	n	n	n
N#Cc1c(-c2ccccc2)cc(-c2ccco2)c(C#N)c1N	n	n	x	n	u
Nc1nc(SCC(=O)Nc2ccc(OCc3ccccc3)cc2)n[nH]1	71µM	n	n	n	n
CCOC(=O)C1CCN(c2nc(N)c3c(N)nc(SCC(=O)O)cc3c2C#N)CC1	28µM	u	45µM	u	25µM
COc1cc(N(C)C)ccc1C=c1c2ccccc2n2c1cc(-c1ccccc1)[n+]2C	x	x	7.9µM	x	x
O=C(N/N=C/c1ccccc1Br)c1ccc(CSc2cccc3cccnc23)cc1	n	n	n	n	n
CCN(CC)S(=O)(=O)c1ccc2c(c1)nc(CN(C)C(=O)Nc1ccc(C)c(Cl)c1)n2C	n	x	n	x	n
COc1cc(OC)c(NC(=O)CCCn2nc(C)c3sc4ccccc4c3c2=O)cc1Cl	n	x	35.5µM	x	n
O=S(=O)(c1ccc(NC(=S)NN=C2CCCCC2)cc1)N1CCOCC1	n	35µM	n	n	n
N=C1C(c2nc3ccccc3c(=O)[nH]2)=C(O)CN1CCc1ccccc1	71µM	n	n	n	n
CC(C)(C)OC(=O)C[C@@H]1C/C=C\C[C@H](CC(=O)NCCO)C(=O)N2CCC[C@H]2COC1=O	n	6.7µM	n	x	x
Cn1cccc1-c1cc(C(=O)N/N=C/c2cc(Br)ccc2O)[nH]n1	79µM	n[12.4 µM]	n	x	n
SMILES	TDP1 inh	APEX1 inh	FEN1 inhibitor	RECQ1 helicase	BLM inh
Cc1cccc(/C(N)=N/OC(=O)CCCN2C(=O)c3ccccc3C2=O)c1	n	n	n	n	n
C=CC#CC[N+]1(CC#Cc2ccccc2)CCOCC1	n	n	17.8µM	n	n
COc1cc2c(NC3CCN(C(C)C)CC3)nc(N3CCCN(C)CC3)nc2cc1OCCOCCN(C)C	x	x	40µM	x	x
Cc1cc(N)c2ccccc2[n+]1CCCCCCCCCCCCCC[n+]1c(C)cc(N)c2ccccc21	n	n	x	32µM	x
Cc1cccc(NC(=O)CNC(=O)c2cccc(-n3cccc3)c2)c1C	x	1.89µM	u	x	x
C=CCn1c(NC(=O)c2ccco2)c(S(=O)(=O)c2ccccc2)c2nc3ccccc3nc21	n	n	x	n	n
CC(C)(C)OC(=O)Cc1nnc(C(C(=O)OCc2ccccc2)c2ccccc2)s1 (configuration not stated)	n	x	x	x	x
CC(C)CN(C[C@@H](O)[C@H](Cc1ccccc1)NC(=O)O[C@@H]1CCOC1)S(=O)(=O)c1ccc(N)cc1	x	n	x	x	x
CNC1=C(Br)C(=O)c2ccncc2C1=O	n	u	x	n	14.1µM
Cc1ccc(NS(=O)(=O)c2ccc3c(c2)CCO3)cc1C	n	x	x	x	x
CNc1ccc(O)cc1	n	n	x	32µM	x
CC[n+]1c(/C=C/c2ccc(OC)c(OC)c2)ccc2ccccc21	x	n	n	x	n
COc1cc(/C=C(\CCC(=O)O)c2nc3ccccc3s2)ccc1OCC(=O)Nc1c(Cl)cccc1Cl	28µM	u	u	x	x
CC1=NN(c2ccccc2)C(=O)C1/C=C1\NC(=S)NC1=O (configuration not stated)	n	n	79.4µM	n	n
CC1CCCN(CCCNC(=O)c2cc3c(Cl)nc4ccccc4c3s2)C1 (configuration not stated)	n	n	50µM	n	n
NC1=NC(=O)C(=Cc2ccccc2)S1	x	x	n	x	x
COc1cc(C2Nc3ccccc3C(=O)N2Cc2ccccc2)ccc1OCc1ccc(NC(C)=O)cc1 (configuration not stated)	n	x	x	x	x
COC(=O)c1cc(O)c(O)c(O)c1	x	14µM	u	n	n
O=C(NC1CCS(=O)(=O)C1)c1ccc(Br)s1 (configuration not stated)	100µM	n	n	x	x
CCc1ccc(NC(=O)CSC2=Nc3ccccc3C3=NC(CC(=O)NCc4cccs4)C(=O)N23)cc1 (configuration not stated)	n	x	n	x	n
NC(=S)n1[nH]c(-c2ccc([N+](=O)[O-])cc2)c(N=Nc2ccccc2[N+](=O)[O-])c1=O	n	n	n	n	n
C=CCN1c2ccccc2[C@]23C[C@@H](C(=O)OC)N(S(=O)(=O)CCCC)C2=NC(C(=O)OC)=C(C(=O)OC)[C@H]13	n[12.3 µM]	n[12.4 µM]	x	n[11.5 µM]	n[12.4 µM]
O=C(CCCc1ccccc1)c1ccccc1	35µM	n	n	x	n
CCc1ccc(-n2nc3ccc(NC(=O)c4cc5ccccc5o4)cc3n2)cc1	x	x	n	x	n
O=C1C=C(NCc2ccc(Cl)cc2)CC(c2ccco2)C1 (configuration not stated)	n	n	n	n	n
CCCCC[C@H](O)/C=C/C=C/C=C/[C@@H](O)C/C=C\CCCC(=O)O	n	n	x	n	n
COc1[nH]c(/N=C/c2ccccc2)c(C#N)c1C#N	n	n	50µM!	n	n
O=C(O)c1cc(-c2ccco2)nc2cc3ccccc3cc12	x	u	n	28µM	n
O=c1cc(-c2ccccc2O)oc2c(O)c(O)ccc12	x	3.55µM	x	3.16µM	n
